Screening data from PubChem.
Pf growth 48h: Primary qHTS for delayed death inhibitors of the malarial parasite plastid, 48 hour incubation; P. falciparum luciferase growth in erythrocytes, 48 h; Potency, µM (series often up to 28.7 µM), inactives show at the top dose activity change, negative = inhibition, actives largely listed as inhibitors; 5.9% of 310,000 active; further: on the % scale 0 is the no-effect control and ±100 the full control effect
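Firefly luciferase activity from engineered P. falciparum reports growth; inhibitors lower the luminescent signal. Cultures contained 2% hematocrit erythrocytes at 0.1% final parasitemia.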
SARS PLpro yeast: qHTS of Yeast-based Assay for SARS-CoV PLP | S. cerevisiae expressing SARS-CoV PLpro, growth rescue | 0.19% of 330,000 active | Potency, µM (titrated, usually from 32.9 µM), without a hit: at the top dose activity, positive = growth rescue, most hits filed as activators; calls by dose curve; further: 0% is about no effect; nearly all actives have a fitted effect of over 55% in size
NS1 inh: qHTS Assay for Inhibitors of Influenza NS1 Protein Function | Potency, µM (top dose mostly 46.1 µM), inactives show top-dose activity, positive = more growth | 0.4% of 270,000 active; calls by dose curve; further: actives are rising curves; nearly all actives have a fitted effect of over 50% in size
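Recovery from NS1-induced slow growth read by OD600 in budding yeast switched to galactose assay medium (pH 6.0, -URA) at 1:100 dilution. Compound 23 nl per well; the matching strain lacking NS1 serves as control.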
Pf growth 96h: Primary qHTS for delayed death inhibitors of the malarial parasite plastid, 96 hour incubation; P. falciparum luciferase reporter growth, 96 h; Potency, µM (highest dose often 28.7 µM), for inactives: at the top dose activity change, negative = inhibition, hits mostly inhibitors; 6.9% of 320,000 active; AID 504834, 2011; further: on the % scale 0 is the no-effect control and ±100 the full control effect
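Two-generation exposure (96 h) targets delayed-death phenotype. Reporter parasites carrying integrated firefly luciferase, in red cells at 2% hematocrit and 0.05% parasitemia final, kept at 37 C, 5% CO2; luminescence loss indicates inhibition.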
AMA1-RON2 inh: qHTS for Inhibitors of AMA1-RON; Towards Development of Antimalarial Drug Lead: Primary Screen. Plasmodium falciparum AMA1 (3D7) - RON2 peptide interaction. AlphaScreen AMA1-biotinylated RON2 peptide binding. Potency, µM (series often up to 58.2 µM), inactives show at the highest dose activity change, negative = inhibition, most hits filed as inhibitors. 0.2% of 360,000 active. AID 720542, 2013;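 further: 0% = vehicle wells and -100% = peptide control; nearly all actives have a fitted effect of over 45% in size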
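AMA1 (3D7) with his tag at 25 nM final met compounds first, then biotinylated RON2 peptide at 25 nM; detection used donor plus acceptor beads, 10 µg/mL apiece, read by AlphaScreen after 30 min at room temperature.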
HCV inh: qHTS Assay for Inhibitors of Hepatitis C Virus (HCV); Potency, µM (highest dose often 41.8 µM), for the others: top-dose activity change, negative = inhibition, most hits filed as inhibitors; Huh7.5.1 HCVcc-Cre infection, luciferase reporter, 44 h; 3.4% of 340,000 active; further: on the % scale 0 is the no-effect control and ±100 the full control effect
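Antiviral activity was scored by luciferase reporter output from cells infected with HCVcc-Cre (~0.5 moi) in presence of compound, 44 h infection period, cells seeded 1,000/well 4 h prior.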
* marks the source's active call; other numbers are inactive results; i = inactive; ? = inconclusive; · = not tested or not shown. Shown are actives, neighbours in structure and some others; about 12% of the full set was active somewhere. Unless noted, the call rests on the fitted dose curve; in most records, active means well fitted curve in the direction sought with a large enough effect; inconclusive means small, poorly fitted or top-dose-only effect, or another doubt; inactive means no such curve, though single readings can be large; an effect the other way counts as inactive or inconclusive. Potency means the concentration at half of the fitted maximal effect.

SMILES	Pf growth 48h	SARS PLpro yeast	NS1 inh	Pf growth 96h	AMA1-RON2 inh	HCV inh
CCOc1cc(C(=S)N2CCCC2)ccc1OC	·	-0.2%	-3.1%	12.0%	-4.3%	3.4%
O=C1/C(=C/c2ccccc2Cl)SC(=S)N1CCCC(=O)N(CCO)c1ccccc1	?	-2.4%	-39.8%	-27.0%	?	12.6µM*
Cc1ccc(N(C(=O)c2snc(C(N)=O)c2N)C(C(=O)NC2CCCC2)c2ccncc2)cc1 (stereo unspecified)	?	1.5%	-10.0%	17.8%	11.2%	-6.1%
NC(=O)/N=C(\N)NC(=O)c1ccccc1	·	·	-2.8%	·	·	·
COc1cccc(NC(=S)NCCC(c2ccccc2)c2ccccc2)c1	?	27.5%	11.3%	?	-2.3%	?
CC(CCc1ccc(O)cc1)NC1C2CC3CC(C2)CC1C3 (stereo unspecified)	13.1µM*	?	-8.6%	-85.6%	-17.5%	-0.5%
CCOC(=O)c1oc2c(CN3CCCCC3C)c(O)ccc2c(=O)c1-c1ccc(OC)c(OC)c1 (stereo unspecified)	?	2.0%	7.6%	?	15.9%	-6.5%
COc1ccc(C)cc1-n1nnnc1SCC(=O)N1CCC(C(=O)Nc2nccs2)CC1	-59.8%	-1.2%	4.3%	1.65µM*	-1.2%	-1.4%
O=C1CC(=C(c2ccccc2)c2ccccc2)C(=O)N1CCCCN1CCN(c2ccccc2)CC1	·	-3.5%	2.4%	3.29µM*	?	1µM*
O=C(Nc1ccccn1)c1ccc2nc(-c3ccccc3)c(-c3ccccc3)nc2c1	1.9%	0.0%	4.2%	8.7%	·	·
O=C(O)CC1(CC(=O)NCc2cc(F)cc3c2OCOC3)CCCCC1	-15.3%	0.1%	0.5%	?	-8.0%	5.0%
O=C(CSc1nc2ccccc2c(=O)n1-c1ccccc1Cl)NC1CCS(=O)(=O)C1 (stereo unspecified)	?	12.7%	·	10.4µM*	-0.5%	7.0%
COc1ccccc1-c1nn(-c2ccccc2)cc1C(=O)N1CCc2ccccc2C1	?	0.1%	·	3.7µM*	-7.8%	?
O=C(COc1ccc2c(c1)OCO2)Nc1cccc(F)c1	160.9%	-1.5%	-33.4%	7.7%	-14.3%	18.2%
N#Cc1c(N2CCN(C(=O)c3ccccc3)CC2)nc(-c2ccccc2)c2c1CCCC2	·	2.0%	16.6%	13.1µM*	8.0%	?
O=C1COc2ccc(S(=O)(=O)CCC(=O)N3CCN(c4cccc(Cl)c4)CC3)cc2N1	-13.5%	-7.1%	8.9%	32.4%	0.0%	19.2%
Cc1cc(C)n(-c2cc(N3CCN(S(=O)(=O)c4ccc(Cl)cc4)CC3)ccc2[N+](=O)[O-])n1	7.38µM*	10.4%	?	8.1%	11.5%	?
CC(C)CNc1nc(N)c([N+](=O)[O-])c(NCC2CCCO2)n1 (stereo unspecified)	?	-4.4%	-9.9%	11.7µM*	7.4%	11.9%
CSc1ccccc1C(=O)C1CCCN(C(=O)CCN2CCCO2)C1 (stereo unspecified)	37.3%	-0.6%	-2.0%	5.22µM*	1.3%	2.1%
CNC(=S)N(CCc1cccc(C)c1)Cc1cc2cc(OC)c(OC)cc2[nH]c1=O	-22.5%	-5.4%	?	57.7%	-1.2%	12.9%
COc1ccc(-c2csc(NC(=O)c3ccccc3C(=O)O)n2)cc1	11.6%	4.0%	·	35.0%	-4.7%	14.8%
COc1ccccc1NC(=S)N(Cc1cccs1)C1CCCC1	-16.7%	2.7%	·	?	-5.9%	-17.5%
CC(=O)Nc1ccc(S(=O)(=O)N2CCCc3ccccc32)cc1	-13.4%	2.1%	-11.5%	-23.3%	3.2%	12.6µM*
c1ccc2sc(NC3=NCN(CC4CCCO4)CN3)nc2c1 (stereo unspecified)	84.4%	1.6%	·	?	-1.8%	-4.9%
O=C(N/N=C/c1ccccc1F)c1ccccc1OCc1ccccc1	?	0.5%	-5.6%	9.9%	6.2%	10µM*
SMILES	Pf growth 48h	SARS PLpro yeast	NS1 inh	Pf growth 96h	AMA1-RON2 inh	HCV inh
CCn1c(=O)cc(SCC(=O)Nc2cccnc2)c2ccccc21	14.0%	2.6%	-4.2%	11.7µM*	-1.3%	?
COc1ccc(C(=O)Nc2nc(CC(=O)NCCc3cccc(OC)c3)cs2)cc1	-24.4%	-7.2%	·	?	-8.4%	?
COc1ccccc1Oc1ccc(S(=O)(=O)N2CCCCC2C)cc1 (stereo unspecified)	24.3%	-5.7%	-18.2%	14.1%	-15.9%	-11.7%
CCOCCn1c(=O)c2c(nc3n2CCCN3CCc2ccccc2)n(C)c1=O	?	3.5%	-0.8%	14.7µM*	3.7%	-4.2%
O=C(Nc1ccc(Cl)c(Cl)c1)c1cccc(S(=O)(=O)NCc2cccnc2)c1	4.5%	-26.3%	-43.7%	?	17.6%	14.1µM*
CS(=O)(=O)c1ccc(C(=O)Nc2ccc(N3CCOCC3)cc2)c(Cl)c1	-7.2%	-0.4%	7.3%	15.5%	0.0%	-16.0%
COc1cccc(CN(C)C(=O)c2cccc(S(=O)(=O)N3CCN(c4ccccc4)CC3)c2)c1OC	·	·	·	·	-6.7%	7.08µM*
CC1Nc2ncnc(N3CCN(c4ccccc4)CC3)c2N(Cc2ccccc2)C1=O (stereo unspecified)	?	-0.3%	·	?	-1.0%	17.7%
CCCCc1nc(Cl)c(C#N)c2c1CSC(C)(C)C2	6.1%	-25.0%	-14.7%	18.0%	15.9%	?
COc1ccccc1N1CCN(C(c2cccs2)c2nnnn2C2CCCC2)CC1 (stereo unspecified)	13.1µM*	0.0%	-37.6%	137.3%	-3.7%	?
Cc1nnc(NC(=O)C2CCN(S(=O)(=O)c3ccc(F)c(Cl)c3)CC2)o1	6.57µM*	-15.4%	·	14.7µM*	44.3%	15.3%
CC(C)CNC(=O)c1c(N)n(/N=C/c2cccnc2)c2nc3ccccc3nc12	6.5%	0.0%	-8.2%	3.29µM*	·	6.9%
CN1CCN(CC(=O)N2c3ccccc3C(C)(c3ccc(Cl)cc3)CC2(C)C)CC1 (stereo unspecified)	·	-9.2%	-68.1%	?	-1.5%	-29.2%
COc1ccc2c(c1)OC(C)(C)C(c1ccccc1)C2c1ccc(OCCN2CCCC2)cc1 (stereo unspecified)	1.69µM*	·	·	3.01µM*	·	·
O=C(CSc1ncccn1)Nc1ccc2c(c1)CCC2	65.1%	2.4%	-5.1%	82.7%	-6.3%	-0.7%
OC1CCC(Nc2ncnc3sccc23)CC1 (stereo unspecified)	-13.2%	0.9%	-0.9%	2.1%	-17.5%	11.0%
CN1CCN(CC(=O)N2c3ccccc3C(C)(c3ccccc3)CC2(C)C)CC1 (stereo unspecified)	?	-2.4%	-4.6%	10.4µM*	2.5%	?
C[N+](C)(C)C(C1=CCCC1=O)c1ccccc1 (stereo unspecified)	·	·	-10.3%	·	·	·
N/C(=N\OC(=O)c1ccc(Cl)cc1Cl)c1cccnc1	-36.2%	-1.5%	-7.4%	4.65µM*	0.5%	?
